In PubChem BioAssay AID1159580 (chemical genetic matrix, 2015):
Values joined by “and” are separate entries in the source; they are usually repeats but may differ in a detail not shown here. Equal values may be shown once. About 2,000 (36%) of roughly 5,500 compounds were called active. Another 18% or so got no clear call; they are omitted. No stated cut-off is given here; in the data, active means normalized growth mostly below about 0.91 (no sharp cut-off); inconclusive means no clear call, values can overlap the other calls; inactive means mostly above about 0.92. The list shows a part of the results.

Test: chemical genetic growth profiling, strain panel (AID 1159580);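 further: tested at 20 µM; growth read once vehicle control cultures reached saturation at 30 °C; 1 = growth at the plate median or of vehicle wells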
Details: S. cerevisiae deletion strains, growth OD

Measured: normalized growth

CC/C(=C(/CC)c1ccc(O)cc1)c1ccc(O)cc1
0.795 (active) and 0.97 (inactive): locus YJL095W, strain BCK1, stronger effect = lower value
active: locus YAL021C, strain ccr4, stronger effect = lower value 1.09 [resistant] | locus YDL074C, strain BRE1, stronger effect = lower value 0.776 | locus YDR137W, strain rgp1, stronger effect = lower value 0.49 | locus YDR162C, strain NBP2, stronger effect = lower value 0.754 | locus YDR195W, strain ref2 1.2 [resistant]
inactive: locus YAL026C, strain drs2, stronger effect = lower value 0.958 | locus YAL030W, strain snc1, stronger effect = lower value 1 | locus YBL061C, strain skt5, stronger effect = lower value 1 | locus YBR009C, strain hhf1, stronger effect = lower value 0.953 | locus YBR021W, strain FUR4, stronger effect = lower value 0.992 | locus YBR023C, strain chs3, stronger effect = lower value 0.984 | locus YBR171W, strain sec66, stronger effect = lower value 0.987 | locus YBR229C, strain ROT2, stronger effect = lower value 1 | locus YBR231C, strain swc5, stronger effect = lower value 1.03 | locus YBR279W, strain paf1, stronger effect = lower value 0.961 | locus YCL011C, strain gbp2, stronger effect = lower value 0.976 | locus YCL016C, strain dcc1, stronger effect = lower value 0.943 | locus YCL029C, strain bik1, stronger effect = lower value 0.962 | locus YCL061C, strain MRC1, stronger effect = lower value 1 | locus YCL069W, strain vba3, stronger effect = lower value 0.987 | locus YCR088W, strain abp1, stronger effect = lower value 1.02 | locus YDL005C, strain med2, stronger effect = lower value 1.01 | locus YDL035C, strain GPR1, stronger effect = lower value 0.867 | locus YDL040C, strain nat1, stronger effect = lower value 1.01 | locus YDL101C, strain DUN1, stronger effect = lower value 0.963 | locus YDL185W, strain tfp1, stronger effect = lower value 0.997 | locus YDL192W, strain arf1, stronger effect = lower value 0.991 | locus YDR001C, strain nth1, stronger effect = lower value 1.01 | locus YDR069C, strain doa4, stronger effect = lower value 1.02 | locus YDR101C, strain arx1, stronger effect = lower value 0.961 | locus YDR150W, strain NUM1, stronger effect = lower value 1.01 | locus YDR159W, strain sac3, stronger effect = lower value 0.905 | locus YDR297W, strain sur2, stronger effect = lower value 1 | locus YDR318W, strain mcm21, stronger effect = lower value 0.952 | locus YDR334W, strain swr1, stronger effect = lower value 1.04 | locus YDR335W, strain msn5, stronger effect = lower value 1.02 | locus YDR388W, stronger effect = lower value 0.991 | locus YDR392W, strain spt3, stronger effect = lower value 0.869 | locus YDR502C, strain sam2, stronger effect = lower value 0.955 | locus YEL003W, strain gim4, stronger effect = lower value 1 | locus YEL037C, strain rad23, stronger effect = lower value 1.01 | locus YEL061C, strain CIN8 (second series), stronger effect = lower value 1.03 | locus YEL061C, strain CIN8, stronger effect = lower value 0.999 | locus YER015W, strain faa2, stronger effect = lower value 0.945 | locus YER016W, strain bim1, stronger effect = lower value 0.958 | locus YER110C, stronger effect = lower value 1.03 | locus YER111C, strain swi4, stronger effect = lower value 1.05 | locus YER155C, strain BEM2 (second series), stronger effect = lower value 1.03 | locus YER155C, strain BEM2, stronger effect = lower value 0.979 | locus YER167W, strain BCK2, stronger effect = lower value 0.984 | locus YFR010W, strain ubp6, stronger effect = lower value 1.04 | locus YGL078C, strain dbp3, stronger effect = lower value 0.977 | locus YGL086W, strain mad1, stronger effect = lower value 0.955 | locus YGL167C, strain pmr1, stronger effect = lower value 0.995 | locus YGL173C, strain kem1, stronger effect = lower value 0.959 | locus YGL227W, strain vid30, stronger effect = lower value 1.03 | locus YGL240W, strain doc1, stronger effect = lower value 0.98 | locus YGL248W, strain PDE1, stronger effect = lower value 0.915 | locus YGL253W, strain hxk2, stronger effect = lower value 0.989 | locus YGR135W, strain pre9, stronger effect = lower value 0.962 | locus YGR252W, strain gcn5, stronger effect = lower value 0.921 | locus YHR013C, strain ard1, stronger effect = lower value 1.09 | locus YHR027C, strain rpn1, stronger effect = lower value 0.98 | locus YHR030C, strain SLT2, stronger effect = lower value 0.98 and 0.958 | locus YHR079C, strain IRE1 (second series), stronger effect = lower value 1.01 | locus YHR079C, strain IRE1, stronger effect = lower value 0.96 | locus YHR094C, strain hxt1, stronger effect = lower value 1 | locus YHR129C, strain ARP1, stronger effect = lower value 0.976 | locus YHR142W, strain chs7, stronger effect = lower value 1.03 | locus YHR200W, strain rpn10, stronger effect = lower value 0.991 | locus YIL066C, strain RNR3, stronger effect = lower value 0.937 | locus YIL073C, strain SPO22, stronger effect = lower value 1.21 | locus YIL125W, strain kgd1, stronger effect = lower value 0.995 | locus YIR030C, strain dcg1, stronger effect = lower value 0.998 | locus YJL092W, strain hpr5, stronger effect = lower value 1 | locus YJL095W, strain BCK1 (second series), stronger effect = lower value 0.982 | locus YJL115W, strain asf1, stronger effect = lower value 1.04 | locus YJL129C, strain trk1, stronger effect = lower value 0.94 | locus YJL134W, strain LCB3, stronger effect = lower value 1 | locus YJL154C, strain vps35, stronger effect = lower value 0.997 | locus YJL164C, strain tpk1, stronger effect = lower value 0.944 | locus YJL166W, strain qcr8, stronger effect = lower value 0.958 | locus YJL168C, strain set2, stronger effect = lower value 1 | locus YJL187C, strain SWE1 (second series), stronger effect = lower value 0.923 | locus YJR043C, strain POL32, stronger effect = lower value 0.952 | locus YJR066W, strain TOR1, stronger effect = lower value 0.938 | locus YJR075W, strain HOC1, stronger effect = lower value 0.959
